From PubChem BioAssay (EPA / NIEHS)
Calls of active or inactive are those of the source. Rule for the calls: active = hit-call score of the fitted dose curve at least 0.9, where 1 is the maximum; inactive = score below 0.9.

How the values were obtained:
[1] = read-out: Cytochrome P450 (CYP1A1), CYP1A1 (gene 1543); experiment: LTEA_HepaRG_CYP1A1: Life Technologies and Expression Analysis (LTEA) Assay for Cytochrome P450 (CYP1A1) using HepaRG (AID 2283454); conditions: mRNA level, 48 h; actives raise or lower the signal
Method in brief: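 HepaRG, 48 h post-plating switched to serum-free induction medium; 8-pt conc-response (top 100 uM, half-log, 0.5% DMSO), duplicates, 48 h. Lysis in RLT, TaqMan qRT-PCR for CYP1A1; gain or loss vs DMSO.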

[2] = read-out: CFLAR gene, CFLAR (gene 8837); experiment: LTEA_HepaRG_CFLAR: Life Technologies and Expression Analysis (LTEA) Assay for CFLAR gene using HepaRG (AID 2283455); conditions: mRNA level, 48 h; actives raise or lower the signal
Method in brief: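 Differentiated HepaRG cells in serum-free induction medium were exposed 48 h in duplicate to eight half-log concentrations up to 100 uM in 0.5% DMSO; mRNA measured by TaqMan qRT-PCR, normalized to ACTB, GAPDH, POLR2A; bidirectional fitting versus DMSO.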

[3] = read-out: Forkhead box O1 (FOXO1), FOXO1 (gene 2308); experiment: LTEA_HepaRG_FOXO1: Life Technologies and Expression Analysis (LTEA) Assay for Forkhead box O1 (FOXO1) using HepaRG (AID 2283456); conditions: mRNA level, 48 h; actives raise or lower the signal
Method in brief: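 Differentiated HepaRG cells, in serum-free induction medium with 0.5% DMSO, exposed 48 h in duplicate to 8-point half-log series from 100 uM. FOXO1 mRNA measured by TaqMan qRT-PCR, normalized to ACTB, GAPDH, POLR2A; bidirectional fit versus DMSO.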

[4] = read-out: growth arrest and DNA damage 45 (GADD45A), GADD45A (gene 1647); experiment: LTEA_HepaRG_GADD45A: Life Technologies and Expression Analysis (LTEA) Assay for growth arrest and DNA damage 45 (GADD45A) using HepaRG (AID 2283458); conditions: mRNA level, 48 h; actives raise or lower the signal
Method in brief: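 Differentiated HepaRG cells were exposed in duplicate for 48 h in serum-free induction medium to 8-point half-log concentrations up to 100 uM in 0.5% DMSO. GADD45A mRNA was measured by TaqMan qRT-PCR, normalized to ACTB, GAPDH and POLR2A, with bidirectional fitting versus DMSO.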

[5] = read-out: Forkhead box O3 (FOXO3), FOXO3 (gene 2309); experiment: LTEA_HepaRG_FOXO3: Life Technologies and Expression Analysis (LTEA) Assay for Forkhead box O3 (FOXO3) using HepaRG (AID 2283459); conditions: mRNA level, 48 h; actives raise or lower the signal
Method in brief: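 Differentiated human HepaRG cells, 48 h post-plating, exposed in duplicate for 48 h in serum-free induction medium; 8-point half-log series from 100 uM in 0.5% DMSO. FOXO3 mRNA by TaqMan qRT-PCR, normalized to ACTB/GAPDH/POLR2A; bidirectional fit versus DMSO.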

[6] = read-out: ABC Transporter (ABCB1), ABCB1 (gene 5243); experiment: LTEA_HepaRG_ABCB1: Life Technologies and Expression Analysis (LTEA) Assay for ABC Transporter (ABCB1) using HepaRG (AID 2283460); conditions: mRNA level, 48 h; actives raise or lower the signal
Method in brief: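 HepaRG cells exposed in duplicate for 48 h in serum-free induction medium to eight half-log concentrations up to 100 uM in 0.5% DMSO. ABCB1 mRNA quantified by qRT-PCR, normalised to ACTB, GAPDH and POLR2A; fitted bidirectionally versus DMSO.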

[7] = read-out: growth arrest and DNA damage 45 (GADD45B), GADD45B (gene 4616); experiment: LTEA_HepaRG_GADD45B: Life Technologies and Expression Analysis (LTEA) Assay for growth arrest and DNA damage 45 (GADD45B) using HepaRG (AID 2283461); conditions: mRNA level, 48 h; actives raise or lower the signal
Method in brief: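 HepaRG, ~100,000 cells/well, 48 h plating; serum-free induction medium; cpd 100 uM top, half-log x8, 0.5% DMSO, duplicate, 48 h; lysis in RLT, RNA isolation, qRT-PCR; norm ACTB/GAPDH/POLR2A; bidirectional fit vs DMSO.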

[8] = read-out: ABC Transporter (ABCC3), ABCC3 (gene 8714); experiment: LTEA_HepaRG_ABCC3: Life Technologies and Expression Analysis (LTEA) Assay for ABC Transporter (ABCC3) using HepaRG (AID 2283462); conditions: mRNA level, 48 h; actives raise or lower the signal
Method in brief: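 Human HepaRG, 48 h dosing, 8-pt half-log series from 100 uM, 0.5% DMSO vehicle, duplicates. ABCC3 mRNA by TaqMan qRT-PCR, housekeeping-normalized; bidirectional curve fit vs DMSO.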

[9] = read-out: ABC Transporter (ABCB11), ABCB11 (gene 8647); experiment: LTEA_HepaRG_ABCB11: Life Technologies and Expression Analysis (LTEA) Assay for ABC Transporter (ABCB11) using HepaRG (AID 2283463); conditions: mRNA level, 48 h; actives raise or lower the signal
Method in brief: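 Differentiated human HepaRG cells in serum-free induction medium, dosed in duplicate for 48 h. Eight-point half-log series from 100 uM in 0.5% DMSO; ABCB11 mRNA by qRT-PCR, normalized to ACTB, GAPDH, POLR2A, fitted bidirectionally versus DMSO.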

[10] = CEETOX_H295R_TESTO: CeeTox H295R High-throughput Steroidogenesis Assay for Testosterone (TESTO) (AID 2283457); conditions: actives raise or lower the signal
Description: CEETOX_H295R is a cell-based, multiplexed-readout assay that uses H295R, a human adrenal gland cell line, with measurements taken at 48 hours after chemical dosing in a 96-well plate.CEETOX_H295R_TESTO is one of 23 assay component(s) measured or calculated from the CEETOX_H295R assay. It is designed to make measurements of hormone induction, a form of inducible reporter, as detected with […] by HPLC-MS-MS technology.Data from the assay component CEETOX_H295R_TESTO was analyzed into 1 assay endpoint. This assay endpoint, CEETOX_H295R_TESTO, was analyzed with bidirectional fitting relative to DMSO as the negative control and baseline of activity. Using a type of inducible reporter, gain or loss-of-signal activity using HPLC-MS-MS was used to understand synthesis of Testosterone in H295R cell line at 48hr of chemical exposure. To generalize the intended target to other relatable targets, this assay endpoint is annotated to the steroid hormone intended target family, where the subfamily is androgens.
Cell culture and media preparation procedures were conducted in accordance with OECD Test No. 456 guidelines, with minor modifications. H295R cells (ATCC CRL-2128) were expanded for 5 passages and frozen in batches in liquid nitrogen. Prior to the steroidogenesis assay, H295R cells were thawed and passed at least 4 times. The maximum passage was 10. Cells were maintained in a 1:1 mixture of DMEM/F12 supplemented with 5ml/L ITS+ Premix (BD Bioscience) and 12.5 ml/L Nu-Serum (BD Bioscience). After seeding cells into 96-well plates at 50-60% confluency, cells were allowed to adhere overnight. […] Test chemicals were incubated for 48 hours, then the medium was removed and split into 2 vials containing approximately 75uL each, and stored at -80 C prior to hormone analysis. For steroid quantification, media samples were shipped to OpAns, LLC (Durham, NC) on dry ice, and samples were thawed to room temperature prior to liquid-liquid extraction. Steroid hormones were extracted from media samples using methyl tertbutyl ether (MTBE). An extra derivatization with dansyl chloride was included for estrogen (estrone and estradiol) detection only. Steroid hormones were separated by HPLC, eluted using a reverse phase C18 gradient with electrospray positive ionization, followed by quantification by tandem mass spectrometry (MS/MS). Data were acquired on a MassHunter Workstation Acquisition version B03.01 (Agilent Technologies, Inc.) and processed using MassHunter Quantitative Analysis for QQQ. Accuracy was determined for each hormone analyte from 3 standards to determine upper and lower limits of quantification (ULOQ and LLOQ, respectively) using a 7-point standard curve. Precision and accuracy of the extraction and quantification methods were calculated as the percent relative standard deviation (%RSD) of the spiked standards and percent spiked standard recovered, respectively. […] Test medium was removed following chemical exposure, and cell viability was evaluated in the same wells by MTT. […] Absorbance was read at 570 and 650nm using a Packard Fusion microplate reader. Background correction of absorbance units was used to determine percent change relative to controls. […] When a test chemical reduced cell viability to 20% - 70%, the test chemical was diluted 10-fold and re-evaluated, but if cell viability was <20%, then the test chemical was diluted 100-fold and re-evaluated. […]

Measured: AC50

COS(C)(=O)=O
not listed: [10]
inactive: all other assays above

NNC(=O)c1ccncc1
active: [1] 22 µM
not listed: [10]
inactive: all other assays above

CC[C@H](C)C(=O)O[C@H]1C[C@H](O)C=C2C=C[C@H](C)[C@H](CC[C@@H](O)C[C@@H](O)CC(=O)O)[C@H]21
active: [1] 9.15 µM
not listed: [10]
inactive: all other assays above

CCCCCCOC(=O)CC(CC(=O)OCCCCCC)(OC(=O)CCC)C(=O)OCCCCCC
not listed: [10]
inactive: all other assays above

Cn1cc[nH]c1=S
active: [1] 37.4 µM
not listed: [10]
inactive: all other assays above

COc1cc2c(c(OC)c1OC)-c1ccc(OC)c(=O)cc1[C@@H](NC(C)=O)CC2
active: [1] 0.0575 µM | [2] 0.0663 µM | [3] 0.0309 µM | [6] 0.0797 µM | [8] 0.196 µM | [9] 0.0634 µM
inactive: [10] | [4] | [5] | [7]

O=c1[nH]cnc2c1ncn2[C@H]1CC[C@@H](CO)O1
not listed: [10]
inactive: all other assays above

CCCCC(CC)C(=O)OCCOCCOCCOC(=O)C(CC)CCCC (centres undefined)
inactive: all assays above
